# Screening results (PubChem)
# Shn3 3UTR inh – Schnurri-3 reporter inhibition in Clone20 osteoblasts. Clone20 osteoblast Shn3 3'UTR firefly luciferase, 24 h. inhibition, % at 12.5 µM. 360,000 tested, 0.52% active;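 active means mean inhibition of at least 75% with every replicate also reaching 75%; inconclusive means mean inhibition at least 75% but some replicate below; inactive means mean inhibition below 75%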;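 further: 0% = median of neutral control wells and 100% = pilot-screen positive control compound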
# Glyco luc inh – blocks N-linked glycosylation in D54 reporter cells; AID 588692; reporter increase, % at 12.5 µM; D54 ERlucT glycosylation luciferase reporter, 24 h; percent of 100 nM tunicamycin response; 360,000 tested, 0.23% active;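 active means mean luciferase reporter signal, scaled so untreated is 0 and the glycosylation-blocking control 100, at or above a set limit in every replicate; inconclusive means mean reaches the limit but not every replicate does; inactive means mean below the limit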;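 further: luciferase carries N-glycosylation sites so blocking glycosylation raises the light; 0% = median of neutral control wells and 100% = median of 100 nM tunicamycin wells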
# NSD2 inh – blocks human histone methyltransferase NSD2; AID 743445; 310,000 tested, 0.54% active; inhibition, % at 12.5 µM; O96028; NSD2 peptide methylation, AlphaScreen, 120 min; in the data active means inhibition above about 50%
# LMP1 NFkB inh – reduces LMP1-driven NF-kappaB luciferase signal; LMP1-induced NF-kappaB luciferase reporter cells, luminescence; inhibition, % at 12.5 µM; 350,000 tested, 0.69% active; AID 504558; in the data active means inhibition above about 41%; inconclusive means no clear call, values can overlap the other calls;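 further: 0% = neutral control wells and 100% = reference inhibitor control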
# Env fusion inh – blocks HIV Env-driven cell-cell fusion. HeLa-JRFL Env/CEM21 cell fusion, luciferase. inhibition, % at 12.3 µM. 360,000 tested, 1.1% active. AID 651610;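 active means mean replicate inhibition score of at least 50 and every replicate individually at or above 50; inconclusive means only one of the two criteria met; inactive means mean below 50 and not all replicates reaching 50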;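 further: 0% = plate neutral controls and 100% = maraviroc near 300 nM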
# PAX8 inh HTS – lowers PAX8-driven luciferase in RMG-I cells | 360,000 tested, 1.2% active | AID 652154 | inhibition, % at 12.6 µM | RMG-I TPO-luciferase reporter, SteadyGlo, 24 h;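 active means mean replicate inhibition at least 60% with every replicate also reaching 60%; inconclusive means only one of the two criteria is met; inactive means mean below 60% and not all replicates reaching 60%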;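 further: luciferase light reporting Pax8 driven TPO promoter activity; plate controls were median of neutral control wells for no effect and mitoxantrone controls for full effect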
# The depositor's hits bear a star; u = inconclusive; x = not tested or not shown; [ ] = remark or other dose. Rows were chosen to be rich in hits. Some 2.8% of all compounds tested hit in one or more screens of this group.
SMILES,Shn3 3UTR inh,Glyco luc inh,NSD2 inh,LMP1 NFkB inh,Env fusion inh,PAX8 inh HTS
C[C@@H]1CN([C@H](C)CO)C(=O)c2cc(NC(=O)Cc3ccccc3)ccc2O[C@@H](C)CCCCO[C@@H]1CN(C)S(C)(=O)=O,x,x,x,x,8[16.7 µM],2
CN1C(=O)c2cc(NC(=O)c3cnccn3)ccc2OC[C@@H]2O[C@@H](CC(=O)O)CC[C@H]21,x,x,x,x,-16[16.7 µM],-6
C[C@@H]1CCCCO[C@H](CN(C)Cc2ccc(C(F)(F)F)cc2)[C@H](C)CN([C@@H](C)CO)C(=O)c2cc(NC(=O)Nc3ccc4c(c3)OCO4)ccc2O1,x,x,x,x,26[16.7 µM],84*
CCCC#Cc1ccc([C@@H]2[C@@H](CO)N(C(=O)C3CCCCC3)[C@H]2C#N)cc1,x,x,x,x,9[16.7 µM],23
CCn1nc(C)cc1-c1nnc(Sc2ncc([N+](=O)[O-])s2)n1C,95*,-6,x,16,-232,78*
Cc1ccn2cc(-c3ccc(O)c(O)c3)nc2c1,87*,-15,x,13,6,31
CO[C@H]1CN(C)C(=O)c2ccc(NC(=O)C3CCC3)cc2OC[C@H](C)N(Cc2nccs2)C[C@@H]1C,x,x,x,x,x,3
C[C@@H]1CCCCO[C@H](CN(C)S(=O)(=O)c2cccs2)[C@@H](C)CN([C@@H](C)CO)C(=O)c2cc(NC(=O)Nc3ccc(C(F)(F)F)cc3)ccc2O1,x,x,x,x,-4[16.7 µM],75*
O=C(O)CCCCCCC(=O)Nc1ccc(C2OC(CSCCO)CC(c3ccccc3)O2)cc1 (stereo not given),x,x,x,x,-17[16.7 µM],-12
CC(C)CC#Cc1ccc2c(c1)O[C@H](CN(C)Cc1ccccn1)[C@H](C)CN([C@H](C)CO)S2(=O)=O,x,x,x,x,-19[16.7 µM],16
C[C@H](CO)N1C[C@H](C)[C@@H](CN(C)Cc2ccc(C(F)(F)F)cc2)OCCCC[C@H](C)Oc2ccc(NS(=O)(=O)c3ccc(F)cc3)cc2C1=O,x,x,x,x,18[16.7 µM],94*
CCCC(=O)NCCCc1nc2ccccc2n1C,14,-13,x,92*,9,11
Cn1c(=O)oc2cc(S(=O)(=O)NCc3ccncc3)ccc21,36,0,-9,-19,100*,x
COCCNC(=O)C[C@H]1CC[C@@H]2[C@@H](COc3ccc(NS(=O)(=O)c4ccc(Cl)cc4)cc3C(=O)N2C)O1,x,x,x,x,x,1
CN1C(=O)c2cc(NC(=O)NCc3ccccc3)ccc2OC[C@@H]2O[C@@H](CC(=O)O)CC[C@@H]21,x,x,x,x,-6[16.7 µM],-3
COc1ccc(Nc2nc(Nc3ccc(OC)cc3)nc(-n3[nH]c(=O)c(C)c3C)n2)cc1,81*,-1,0,27,-183,x
O=C(N/N=C\c1c(O)ccc2ccccc12)c1ccc(Cn2cccn2)o1,89*,-9,-1,25,u,67*
CCc1nc(N2[C@H](C#N)[C@@H](c3ccccc3-c3ccccc3C)[C@H]2CO)sc1C,x,x,x,x,6[16.7 µM],9
Cc1ccc2nc(NC(=O)CCCc3nc4ccccc4s3)sc2c1,-32,1,-1,-17,x,x
CCOC(=O)c1c(NC(C)=O)sc2c1CCC(C=O)=C2Sc1ccccc1,11,32*,-6,-2,x,x
C[C@@H]1CCCCO[C@@H](CN(C)S(=O)(=O)c2ccc(Cl)cc2)[C@H](C)CN([C@@H](C)CO)C(=O)c2cc(NS(=O)(=O)c3ccc(Cl)cc3)ccc2O1,x,x,x,x,-42[16.7 µM],78*
COc1ccc(Cl)cc1NC(=O)CN(C)CC(=O)NCc1cccs1,-7,1,-2,-4,4,14
COc1cccc(C(NC(C)=O)c2ccc3cccnc3c2O)c1 (stereo not given),83,-7,x,50*,12,69*
COC(=O)CSc1nc2nc(-c3cccs3)cc(C(F)(F)F)c2c(=O)[nH]1,0,0,-2,9,11,-2
O=C(Nc1ncc([N+](=O)[O-])s1)c1cccc([N+](=O)[O-])c1,-62,-14,x,15,-38,-16
SMILES,Shn3 3UTR inh,Glyco luc inh,NSD2 inh,LMP1 NFkB inh,Env fusion inh,PAX8 inh HTS
N#C[C@@H]1[C@@H](c2ccc(-c3cccnc3)cc2)[C@H](CO)N1C(=O)C1CC1,x,x,x,x,9[16.7 µM],19
CCNC(=O)Nc1ccc2c(c1)C(=O)N(C)[C@H]1CC[C@@H](CC(=O)NCc3cccc(F)c3)O[C@@H]1CO2,x,x,x,x,-9[16.7 µM],-16
CCOC(=O)CN1CCCc2nc(C)c(C)cc21,x,x,x,x,84*,-8
COc1ccc(NC(=O)N(C)C[C@@H]2Oc3cc(C#CCC(C)C)ccc3S(=O)(=O)N([C@@H](C)CO)C[C@H]2C)cc1,x,x,x,x,x,50
COc1ccc(COCC23N=C4SCc5ccccc5C(=O)N4[C@H](c4ccccc4O2)[C@H]3CO[Si](C)(C)C(C)(C)C)cc1,x,x,x,x,10[16.7 µM],12
O=Cc1cc2cc3c(cc2nc1Cl)OCCO3,x,x,-3,x,x,x
Cc1noc(C)c1NC(=O)Nc1ccc2c(c1)C(=O)N([C@@H](C)CO)C[C@H](C)[C@H](CN(C)S(=O)(=O)c1cccs1)OCCCC[C@H](C)O2,x,x,x,x,70*[16.7 µM],1
Cc1cc(NC(=O)CN2C(=O)/C(=C/c3cccc(Br)c3)SC2=S)no1,-2,0,-2,-7,8,-98
COc1ccccc1CNC(=O)COC(=O)CSc1ccc(C)c(C)c1,-6,1,-1,-4,68*,8
Cc1onc(-c2ccc(Cl)cc2)c1-c1ccnc(SCC(=O)Nc2cc(Cl)cc(Cl)c2)n1,11,0,-1,0,75*,36
CC(C)(C)c1ccc(Cc2nnc(SCC(=O)Nc3ccccc3F)[nH]c2=O)cc1,x,x,-2,x,x,x
CN1C(=O)/C(=C/c2cn(CC(=O)NCc3ccco3)c3ccccc23)NC1=S,x,x,-1,x,-10,15
C/C=C/c1ccc([C@H]2[C@@H](CO)N(C(=O)C3CC3)C23CN(S(=O)(=O)CC)C3)cc1,x,x,x,x,29[16.7 µM],-5
Cc1ccc(S(=O)(=O)Nc2ccc3c(c2)C(=O)N([C@@H](C)CO)C[C@@H](C)[C@@H](CN(C)Cc2ccc4c(c2)OCO4)OCCCC[C@H](C)O3)cc1,x,x,x,x,-163[16.7 µM],72*
C=CCN1CCN(C(CC(C)C)c2nnnn2CCOC)CC1 (stereo not given),2,0,x,49*,x,x
CO[C@H]1CN(C)C(=O)c2ccc(NS(C)(=O)=O)cc2OC[C@@H](C)N(C(=O)C2CCCC2)C[C@H]1C,x,x,x,x,x,-13
COc1ccc(C(C(=O)NC(C)(C)C)N(CCC(C)C)C(=O)CCC(=O)Nc2cc(C)on2)cc1 (stereo not given),4,-2,29,-9,69*,8
Cc1ccccc1NC(=O)C(=Cc1ccc(C(=O)O)cc1)C(=O)Nc1ccccc1C,43,1,25,9,1,109*
C[C@@H]1CN([C@H](C)CO)C(=O)c2cc(N(C)C)ccc2O[C@H]1CN(C)C(=O)Nc1ccc(C(F)(F)F)cc1,x,x,x,x,x,6
O=C(Nc1ccccn1)c1csc2c1CCCC2,-21,-2,-5,-44,-55,-146
